NS1 inh: inhibitors of influenza NS1 protein function | 0.4% of 270,000 active | Potency, µM (doses to about 46.1 µM), for inactives: at the highest dose activity, positive = more growth | AID 2326; calls by dose curve; note: potency is the fitted concentration of half-maximal effect; actives are rising curves; nearly all actives have a fitted effect of over 50% in size
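OD600 was taken as the measure of yeast growth restored by compound in an NS1-expressing S. cerevisiae strain. Cells had been washed out of glucose medium and diluted 1:100 into galactose -URA medium, pH 6.0.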
Pf growth 96h: P. falciparum growth inhibition at 96 hours; P. falciparum luciferase reporter growth, 96 h; Potency, µM (highest dose often 28.7 µM), for inactives: top-dose activity change, negative = inhibition, actives largely listed as inhibitors; 6.9% of 320,000 active; AID 504834; note: potency is the fitted concentration of half-maximal effect; % is set by controls: 0 for no effect and ±100 for the full control effect
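Compounds incubated with erythrocytes infected by luciferase-expressing P. falciparum (2% hematocrit, 0.05% parasitemia final) for 96 hours, 37 C in 5% CO2. Growth inhibition scored as decreased luciferase luminescence.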
Shiga inhibitor: Shiga toxin inhibition | Vero cells, Shiga toxin protein synthesis inhibition reporter | inhibition, % at 38.7 µM | 9.2% of 290,000 active | AID 2315; in the data active = inhibition mostly above about 28%, no sharp cut-off; inactive = mostly below about 43%; note: 0% is about no effect
Pf growth 48h: P. falciparum growth inhibition at 48 hours (one generation) | P. falciparum luciferase growth in erythrocytes, 48 h | Potency, µM (doses to about 28.7 µM), without a hit: top-dose activity change, negative = inhibition, actives largely listed as inhibitors | 5.9% of 310,000 active; note: potency is the fitted concentration of half-maximal effect; % is set by controls: 0 for no effect and ±100 for the full control effect
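Luciferase-expressing P. falciparum in infected erythrocytes (2% hematocrit, 0.1% parasitemia final) in RPMI 1640/0.5% Albumax were exposed to compound for 48 hours at 37 C, 5% CO2; growth read as luminescence.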
Giardia FBPA inh: blocks Giardia fructose-bisphosphate aldolase activity; AID 2451; 0.71% of 290,000 active; A8B2U2; purified Giardia FBPA; Potency, µM (titrated, usually from 59.6 µM), for the others: at the highest dose activity, negative = inhibition, usual class: inhibitors; note: potency is the fitted concentration of half-maximal effect; % is set by controls: 0 for no effect and ±100 for the full control effect; nearly all actives have a fitted effect of over 55% in size
Target sequence (A8B2U2 whole entry, looked up): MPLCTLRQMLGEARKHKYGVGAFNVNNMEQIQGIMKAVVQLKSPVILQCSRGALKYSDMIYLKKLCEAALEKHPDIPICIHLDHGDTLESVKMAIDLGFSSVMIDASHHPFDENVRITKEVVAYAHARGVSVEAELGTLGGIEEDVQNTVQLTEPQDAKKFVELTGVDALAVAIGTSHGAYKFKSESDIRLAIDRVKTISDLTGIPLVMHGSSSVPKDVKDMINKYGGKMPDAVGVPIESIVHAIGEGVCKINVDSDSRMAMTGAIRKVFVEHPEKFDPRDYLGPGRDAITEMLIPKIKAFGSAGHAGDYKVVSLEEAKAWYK
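Giardia FBPA (40 nM reagent) was preincubated 10 min at RT with compound (up to 57.5 uM final), then substrate plus GAPDH/TPI/NAD/arsenate coupling system with diaphorase/resazurin was added; resorufin fluorescence (525/598 nm) was read after 20 min.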
CHX counter: affects cycloheximide protein synthesis inhibition readout, counter-screen | cell reporter, cycloheximide protein synthesis inhibition counterscreen | 12% of 300,000 active | max response, %; in the data active = max response mostly above about 13%, no sharp cut-off; inactive = mostly below about 14%; note: read at 38.3 µM for the half of the compounds with a filed dose; 0% is about no effect
* hit, by the source's call; i = inactive; ? = inconclusive; nt = no result shown; [ ] = dose if it differs, or a comment. Rows were chosen to be rich in hits. Some 21% of all compounds tested hit in one or more screens of this group. Unless noted, calls come from the whole dose curve; as a rule, active = well fitted curve in the direction sought with a large enough effect; inconclusive = small, poorly fitted or top-dose-only effect, or another doubt; inactive = no such curve, though single readings can be large; an effect the other way counts as inactive or inconclusive.

SMILES	NS1 inh	Pf growth 96h	Shiga inhibitor	Pf growth 48h	Giardia FBPA inh	CHX counter
NS(=O)(=O)c1ccc2nc(NC(=O)c3ccc(Br)o3)sc2c1	nt	10µM*	50*	112%	-5%	24*
Cc1cc(OCC(=O)Nc2ccc(N3CCCC3)cc2)cc(C)c1Cl	10%	?	-5	nt	-6%	-1
CCc1nc(OCCN(CC)CC)c2oc3ccccc3c2n1	-7%	30%	27	40%	-14%	27*
Nc1nc(CN2CCc3ccccc3C2)nc(Nc2ccccc2)n1	15%	nt	9	?	-22%	0
CCOc1ccc(/C=C2/SC(=O)NC2=S)cc1	-33%	?	46*	4%	15%	35*
COc1cc(NS(C)(=O)=O)ccc1Cc1c2ccccc2nc2ccccc12	nt	nt	nt	nt	-8%	nt
Cc1cc2c(NC(=O)Nc3ccc(C(F)(F)F)cc3)cccc2nn1	3%	9.3µM*	5	10µM*	?	2
CCN(C(=O)COC(=O)CN(C)S(=O)(=O)c1ccc(NC(C)=O)cc1)C1CCS(=O)(=O)C1 (stereo not given)	1%	40%	4	11%	-2%	-2
COC(=O)CSc1nnc(CNC(=O)c2ccc(S(=O)(=O)N3CCCCC3)cc2)n1C	-4%	1.5µM*	-19	6%	12%	-3
CCOC(=O)c1sc2ncnc(NCC(c3cccs3)N(C)C)c2c1C (stereo not given)	0%	-51%	40	nt	11%	24*
O=C(CSCc1c(F)cccc1Cl)NCCc1ccccc1	-50%	13%	46*	22%	-4%	21*
Cc1ccc(C2C(C#N)=C(N)N(c3cccnc3)C3=C2C(=O)CCC3)s1 (stereo not given)	7%	6%	51*	5%	?	11
Cc1ccc2[nH]c(O)c(N=NC(=O)C3CC3c3ccccc3)c2c1Br (stereo not given)	0%	-15%	-11	?	2%	-5
COC(=O)c1ccccc1Oc1ccc(NC(=O)c2ccco2)cc1	-51%	?	39	1%[0.00184 µM]	2%	11
O=C(O)c1ccc(Cl)cc1NC(=O)C1CCCO1 (stereo not given)	-5%	14%	-3	-3%	1%	-4
CN(CC(=O)Nc1ccc(F)cc1)C(=O)Cc1ccsc1	nt	-2%	nt	?	nt	nt
COc1cccc(NC(=O)N2CCCC2C(=O)NCc2ccc(Cl)cc2)c1 (stereo not given)	-2%	?	5	9%	5%	-2
CCCCCCCC/C=C\CCCCCCCC(=O)NC(C)C(=O)O (stereo not given)	nt	nt	nt	nt	2%	nt
Fc1ccc(-c2cc3nc(-c4ccccc4)cc(N4CCOCC4)n3n2)cc1	1%	65%	-14	nt	-1%	-8
O=C(C1CN(C(=O)c2cc3cc(Cl)ccc3o2)c2ccccc2O1)N1CCCCC1 (stereo not given)	nt	?	nt	-68%	nt	nt
CCS(=O)(=O)N1CCN(c2ccc(C(=O)N3CCOCC3)cc2[N+](=O)[O-])CC1	-5%	8%	-2	2%	8%	-1
O=C(Oc1c(Br)cc([N+](=O)[O-])cc1Br)c1cccnc1	-24%	6.6µM*	-13	-17%	?	12
CCOC(=O)c1c(C)n(-c2ccc(C)cc2)c2ccc(O)c(CN(C)C)c12	0%	32%	-6	10µM*	0%	-6
O=C(CSc1cn(Cc2ccccc2)c2ccccc12)N1CCOCC1	-9%	35%	96*	62%	-3%	21*
CC(=O)c1ccc(NC(=O)c2cc(C)no2)cc1	6%	7%	14	44%	1%	17
SMILES	NS1 inh	Pf growth 96h	Shiga inhibitor	Pf growth 48h	Giardia FBPA inh	CHX counter
O=C(c1ccncc1)N1CCC2(CC1)CN(c1ncccn1)C2	nt	nt	nt	nt	3%	nt
c1ccc(OCc2nc(-c3ccncc3)no2)cc1	0%	12µM*	110*	70%	7%	50*
O=C(CSc1nc2ccccc2o1)N/N=C/c1ccc(C(=O)O)cc1	4%	56%	20	58%	-9%	6
CCOc1ccc(Cc2nccc3cc(OCC)c(OCC)cc23)cc1OCC	nt	4.1µM*	nt	?	-19%	nt
O=C(C1CCC1)N1CCc2cc(S(=O)(=O)NCc3ccco3)ccc21	3%	-24%	49	-4%	1%	35*
COC(=O)c1ccc(CSc2nnc(C)s2)cc1	-7%	3%	67*	149%	nt	38*
O=C(O)CC/C(=N\Nc1ccc(Cl)cc1)c1cccs1	-6%	-14%	4	-9%	6%	11
CC(=O)OCC1OC(C#Cc2ccccc2)C=CC1O (stereo not given)	nt	nt	nt	nt	-1%[12.9 µM]	nt
CCOC(=O)c1cc(C)n(CCc2cnc[nH]2)c1C	-2%	?	27	13µM*	-6%	15*
O=C(NC(=S)Nc1ccc(Cl)cn1)c1cccs1	-40%	?	99*	465%	-26%	63*
N#Cc1ccc(NC(=O)COC(=O)C2=COCCO2)cc1	-6%	33%[5.75 µM]	-3	24%	12%	28
CC(C)c1cc(C(=O)NC2CCCCC2)no1	4%	-14%	11*	259%	-4%	35*
CCC1=Nc2cc(C(=O)NCc3ccco3)ccc2Sc2ccccc21	?	11%	23	7.4µM*	-6%	8
CC(C)NS(=O)(=O)c1ccc(NCCCn2ccnc2)c([N+](=O)[O-])c1	4%	-18%	14	-7%	nt	2
CC(Nc1cc(N2CCN(S(=O)(=O)N(C)C)CC2)ccc1[N+](=O)[O-])c1ccccc1 (stereo not given)	-2%	182%	2	15µM*	?	2
CCOC(=O)C1=C(Cc2ccc(OC)cc2)C(=O)c2ccccc2C1=O	-91%	nt	23	4.7µM*	1.4µM*	27*
COc1ccc(NC(C)=O)cc1NC(=O)CSc1nnc(-c2ccncc2)n1C	5%	-9%	3	7%	3%	2
O=C(Nc1ccc(Oc2cccc(C(F)(F)F)c2)nc1)c1ccco1	-8%	13µM*	16	?	-5%	-1
COc1ccc(NC(=O)CSc2ccc3nnc(CCNC(=O)c4ccccc4)n3n2)cc1	-5%	?	-3	-14%	-5%	-2
c1ccc(OCc2noc(CN3CC[C@@H]4CCCC[C@H]4C3)n2)cc1	-10%	13µM*	-4	18%	0%	-3
O=C(c1cc2ccccc2oc1=O)N(Cc1cccc(Br)c1)C1CCS(=O)(=O)C1 (stereo not given)	-6%	-6%	31	-9%	1%	15*
C=CCSC(=S)NC1CCS(=O)(=O)C1 (stereo not given)	2%	-8%	7	-4%	-8%	-7
CC(=O)c1ccc(NC(=O)CN(c2c(C)cccc2C)S(C)(=O)=O)cc1	4%	?	99*	27%	-9%	23*
CS(=O)(=O)N1CCCC(C(=O)N2CCN(c3cccc(Cl)c3)CC2)C1 (stereo not given)	3%	9%	16	-3%	2%	3
NC(=O)CCCCn1ccc(NC(N)=NCC(F)(F)F)n1	nt	nt	nt	nt	1%	nt
Cn1c(N/N=C/c2c[nH]c3ccccc23)nc2ccccc21	-2%	1.7µM*	167*	7.4µM*	3%	45*
COc1ccc(C(C)(C)C)cc1NC(=O)COC(=O)CSCc1c(C)noc1C	nt	33%	nt	3%	nt	nt
COc1ccc(C(=O)NCCC(=O)N2CCC3(CC2)NCCc2[nH]cnc23)cc1	-4%	?	-7	13%	nt	-7

Screening results (PubChem)
